# About 3,200 (25%) of roughly 13,000 compounds showed an effect of 50% or more. The list shows a part of the results.
# System: P. falciparum stage V gametocytes
# Design: BacTiter-Glo ATP luminescence viability of purified stage V gametocytes in 384-well plates, per cent inhibition versus DMSO
# Details: 48 h, 5 µM; inhibitor
row,SMILES,% Inhibition [%]
1,CC(C)(CNC(=O)[C@H]1CCCN1)c1nc(-c2ccc(Cl)c(O)c2)c(-c2ccncc2)[nH]1 [TCMDC-141060],-63.79
2,NCCCN(Cc1ccc(Cl)c(Cl)c1)C(=O)Nc1ccc(Cl)c(Cl)c1 [TCMDC-139415],96.81
3,Cc1ccc(-c2noc(=O)n2CC(=O)Nc2ccccc2-c2ccccc2)cc1 [TCMDC-123570],15.39
4,COc1ccc(Cc2cnc3nc(N)nc(N)c3c2C)cc1 [TCMDC-137704],42.37
5,O=C(Nc1cccc(-c2cccc(-c3nc4ccccc4[nH]3)c2)c1)Nc1ccc(F)c(F)c1F [TCMDC-133226],-1.107
6,CC(C)(C)SCC(O)Cn1c2ccc(Br)cc2c2cc(Br)ccc21 (stereo not drawn) [TCMDC-124058],-64.42
7,O=S(=O)(c1ccc2ccccc2c1)N1CCCN(Cc2ccc(OCCCN3CCCCC3)cc2)CC1 [TCMDC-141721],52.58
8,O=C(NCCc1ccccc1)N(Cc1ccc(-c2cccc(CN3CCNCC3)c2)cc1)C1CCN(Cc2ccccc2)CC1 [TCMDC-139635],105.4
9,O=C(NCCc1ccc(F)cc1)c1ccc(N2CCN(c3ccncc3)CC2)nc1 [TCMDC-134585],1.059
10,Cc1cc(NCCCCCCNc2cc(C)nc3c(C)cccc23)c2cccc(C)c2n1 [TCMDC-125702],114
11,CC(C)n1c(C(C)(C)C)cc2c3c(N)nc(N)nc3ccc21 [TCMDC-137311],32.82
12,Cc1ccc(NC(=O)c2cccc(CN3CCCN(Cc4cccc(O)c4)CC3)c2)cc1C [TCMDC-135979],91.29
13,O=C(/C=C/c1cc([N+](=O)[O-])ccc1Cl)NC1CCC(CN2CCC(c3c[nH]c4ccccc34)CC2)CC1 (stereo not drawn) [TCMDC-139907],-55.07
14,O=C(Nc1ccccc1)N(Cc1cccc(-c2ccc(CNCCc3ccccc3)cc2)c1)C1CCN(Cc2ccccc2)CC1 [TCMDC-140588],106.9
15,O=C(Nc1cccc(CN2CCCN(Cc3ncc[nH]3)CC2)c1)c1ccc(Cl)c(Cl)c1 [TCMDC-141833],-19.06
16,CCCCCCN1CCC(CNCc2cccc(Cl)c2)CC1 [TCMDC-141678],45.32
17,CC1(C)N=C(N)N=C(N)N1OCc1ccc2c(c1)OCO2 [TCMDC-131581],47.46
18,CN(Cc1cccc(C#N)c1)C1CCN(c2cc(NC(=O)c3cccc(F)c3)ccn2)CC1 [TCMDC-134972],21.14
19,O=C(NCCCCN1CCC(C(c2ccccc2)c2ccccc2)CC1)c1ccc(NC(=O)c2ccc(Cl)cc2)cc1 [TCMDC-138332],-3.792
20,CCNCCCC(C)Nc1ccnc2cc(Cl)ccc12 (stereo not drawn) [TCMDC-125876],27.58
21,CCN1CCC(N(Cc2ccc(-c3ccc(C(F)(F)F)cc3)cc2)C(=O)Cn2c(CCc3cccc(F)c3F)cc(=O)c3ccccc32)C1 (centres unmarked) [TCMDC-141300],90.33
22,CCn1ccc2c3c(N)nc(N)nc3ccc21 [TCMDC-139864],0.4857
23,CN1CC=C(c2c[nH]c3ccc(Oc4ccccc4)cc23)CC1 [TCMDC-138966],12.83
24,CN(C)Cc1cccc(CNC(=O)c2sccc2OCc2ccc(Cl)cc2)c1 [TCMDC-133072],41.43

row,SMILES,% Inhibition [%]
1,O=S(=O)(Nc1cccc(CCN2CCCCC2CCN2CCCC2)c1)c1ccc(Oc2ccccc2)cc1 (stereo not drawn) [TCMDC-134094],61.85
2,COCCN1CCC(NCC(C)(C)c2nc(-c3ccc(Cl)c(O)c3)c(-c3ccncc3)[nH]2)CC1 [TCMDC-140926],-95.92
3,O=C(C=Cc1ccc(Cl)c(Cl)c1)NCCCCCN1CCC(CCCNS(=O)(=O)c2cccc(C(F)(F)F)c2)CC1 [TCMDC-139591],107.6
4,CCC(CO)NCC(O)Cn1c2ccc(Br)cc2c2cc(Br)ccc21 (stereo not drawn) [TCMDC-125710],27.72
5,CCCCN(CCCC)CCCCNc1c2ccccc2nc2ccccc12 [TCMDC-137461],102
6,Cc1cc(N[C@@H](CC(C)C)C(=O)Nc2ccccc2)nc(NCC2CCCCC2)n1 [TCMDC-134921],-51.59
7,COc1ccc2nccc(NC(=O)C3(O)CCC(NCc4ccc5c(c4)NCCS5)CC3)c2n1 (centres unmarked) [TCMDC-141406],32.7
8,CN(C)S(=O)(=O)c1cc(-c2ccc3nccc(-c4cccc(S(N)(=O)=O)c4)c3c2)cnc1N [TCMDC-134230],96.42
9,O=C(Nc1ccc(C(=O)OCC2CCCN3CCCCC23)cc1)c1ccc(Cl)c(Cl)c1 (stereo not drawn) [TCMDC-124027],3.603
10,COc1ccc2nc(C)cc(NCc3ccc4ccccc4c3)c2c1.Cl [TCMDC-138977],6.085
11,N#Cc1ccc(-c2ccc(C(=O)NCCCCN3CCC(c4cn(CCO)c5ccccc45)CC3)cc2)cc1 [TCMDC-138836],-28.51
12,N#Cc1ccc(-c2ccc(C(=O)NCCCCN3CCC(c4ccncc4)CC3)cc2)cc1 [TCMDC-135811],-0.7108
13,Cc1ncccc1C(=O)Nc1cccc(-c2cccc(-c3nc4c(C)cccc4[nH]3)c2)c1 [TCMDC-136861],-23.88
14,O=c1cc(NCCCNC2CCOc3c(Cl)cccc32)[nH]c2ccccc12 (centres unmarked) [TCMDC-139551],-16.88
15,COc1ccc(NC(=O)/C=C/c2ccccc2Cl)cc1OCCN1CCC(c2nc3ccccc3[nH]2)CC1 [TCMDC-140921],-39.17
16,COc1ccc2nccc(N3CCC(O)(CCNCc4ccc5c(n4)NC(=O)CO5)CC3)c2n1 [TCMDC-134564],-10.39
17,Cc1ccc(F)c(OCC2CCN(c3ncc(C(=O)NC4CC4)cc3Cl)CC2)c1 [TCMDC-134038],21.14
18,COc1ccc(NC(=O)/C=C/c2ccccc2Cl)cc1OCCN1CCC(NCc2ccccc2)CC1 [TCMDC-140746],-31.11
19,O=c1ccc2ncc(Cl)c3c2n1CC3CN1CCC(NCc2cc3c(cn2)OCCO3)CC1 (stereo not drawn) [TCMDC-135967],20.98
20,CCCCCCCN1CC[C@@H](CCCc2ccnc3ccc(OCC4CCCNC4)cc23)[C@@H](CC)C1 (some centres unmarked) [TCMDC-139816],113
21,CCC(C)(C)NC(C)C(O)c1ccc(C(F)(F)F)cc1 (centres unmarked) [TCMDC-138152],-4.943
22,COC(=O)c1cc(OC)c(OC)cc1NC(=O)NC12CC3CC(CC(C3)C1)C2 [TCMDC-124384],-44.27
23,Cc1cc(Nc2ccc(Cl)cc2)n2nc(C(F)(F)F)nc2n1 [TCMDC-123826],-17.3
